smiles,measurement,setting,value
COc1cc2ncnc(Nc3cccc(Cl)c3F)c2cc1O[C@H]1CC[C@H]([C@@H]2NCCNC2=O)CC1 [BI00133844],Kinases covered,HCK,HCK
COc1ccc2c(-c3ccnc(Nc4cccc(OC(F)(F)F)c4)n3)cnn2n1 [GW810372X],Kinases covered,HIPK1,HIPK1
CCOc1ccc2c(-c3ccnc(Nc4cccc(C(F)(F)F)c4)n3)cnn2n1 [GW811761X],Kinases covered,HIPK2,HIPK2
same,Kinases covered,HIPK3,HIPK3
COC[C@@H](C)N[C@H]1CC[C@H](Nc2cc(-c3cccc(NCC4(C#N)CCOCC4)n3)c(Cl)cn2)CC1 [NVP-2],Kinases covered,HIPK4,HIPK4
CCCc1cc(N2CCCN(C)CC2)nc2sc3c(N)ncnc3c12 [BI00604564],Kinases covered,Haspin,Haspin
Cc1cc(NC(=O)c2cccc(NC(=O)/C=C/CN(C)C)c2)ccc1Nc1nccc(-c2cccnc2)n1 [JNK-IN-7],Kinases covered,ICK,ICK
CCC(NN(C)C)=C1C(=O)Nc2ccc(C(C)=O)cc21 [BI00036838],Kinases covered,ICK,ICK
c1ccc(-c2cc3ccncc3cc2OC2CCNCC2)cc1 [GSK1122999],Kinases covered,IKBKB,IKBKB

# Reference: PMC7826789 (International Journal of Molecular Sciences, 2021)
